Assay results reported in PubChem BioAssay AID431 (Sanford-Burnham Center for Chemical Genomics, 2006).
About 1,100 (1.7%) of roughly 63,000 compounds were called active. The full list was thinned out, with actives kept by preference. Results with a measured potency or affinity are listed apart. Unmarked numbers belong to inactive results.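 Rule for the calls: active = compounds whose percent cytotoxicity in the single-dose primary screen, scaled between solvent and toxic-drug controls, exceeds 50; inactive = the rest.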

Test: viability loss of HPDE-C7K cells – cell-based, fluorescence, HTS, primary screen (AID 431);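 note: 0% = DMSO solvent wells and 100% = doxorubicin-treated wells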
Conditions: HPDE-C7K KRASV12 cells, Alamar Blue viability, 48 h; at 10 µM; stronger effect = higher value
CCSc1sccc1C1C(C#N)=C(N)N(c2cccnc2)C2=C1C(=O)CC(C)(C)C2 (configuration not stated) showed a cytotoxicity of 30.9%. In the case of Cc1ccccc1C(=O)Nc1nnc(-c2ccc(F)cc2)o1, the cytotoxicity is reported as 10.5%. In the case of CCCCOC(=O)CSc1nc(N)c(C#N)c(-c2ccc(OCC)cc2)c1C#N, the cytotoxicity is reported as 17%. Compound CCCCN(C)S(=O)(=O)c1ccc(C(=O)Nc2nnc(CSC)o2)cc1 has a cytotoxicity of -2%. In the case of Cn1nnnc1Sc1nc(-c2cccnc2)nc2ccccc12, the cytotoxicity is reported as 109% (active). With COc1ccccc1-c1cc(C(F)(F)F)nc(N2CCOCC2)n1 the cytotoxicity was -4.5%. In the case of COc1ccc2noc3c2c1C(=O)c1ccccc1-3, the cytotoxicity is reported as 72.7% (active). Compound O=C(c1ccco1)[C@@H]1[C@@H]2C(=O)N(c3ccc(F)cc3)C(=O)[C@@H]2C2c3ccccc3C=CN21 (some centres not stated) has a cytotoxicity of 6.6%. For COc1cc2c(cc1NC(=O)CN1C(=O)NC3(CCc4ccccc43)C1=O)oc1ccccc12 (configuration not stated), the cytotoxicity was 55% (active). Work on CCOC(=O)c1nnn(-c2nonc2N)c1CSc1ccccn1 yielded a cytotoxicity of -3.2%. Compound Cn1nnnc1CCOCCc1nnnn1C has a cytotoxicity of 14.6%. In the case of C=CCn1cnc2c(c1=O)c1nc3ccccc3nc1n2/N=C/c1cccc(OC)c1, the cytotoxicity is reported as 55.1% (active). With N#CCCS(=O)(=O)c1nnnn1-c1ccccc1 the cytotoxicity was 67.8% (active). Compound COc1cccc(-c2nc(NC(C)C)c3ccccc3n2)c1O has a cytotoxicity of 42.1%. Compound O=C(O)c1ccccc1C(=O)c1cccs1 has a cytotoxicity of -9.3%. CC1=C(C(=O)OCc2ccccc2)C(c2ccco2)C2=C(CC(C)(C)CC2=O)N1 (configuration not stated) showed a cytotoxicity of 7.4%. In the case of Cc1nc2ccccc2n1-c1ccccc1, the cytotoxicity is reported as -12.4%. Cc1cc(C)n(S(=O)(=O)c2cccc(Cl)c2Cl)n1 showed a cytotoxicity of -9.2%. In the case of CCOC(=O)c1sc2nc(NC(=O)C3CC3)sc2c1C, the cytotoxicity is reported as 4.4%. In the case of CCN(CC)CCNC(=O)C1CCC(=O)N(c2ccc(OC)cc2)C1c1ccc(F)cc1 (configuration not stated), the cytotoxicity is reported as 5.4%. Compound CCN1CCN(c2c(Cl)cccc2NC(=O)c2ccc(Br)o2)CC1 has a cytotoxicity of 10%. Compound Nc1nnnn1/N=C/C=C/c1ccccc1 has a cytotoxicity of -19.8%. O=C1N(CC(=O)N2CCc3ccccc32)CCN1Cc1ccccc1Cl gave a cytotoxicity of -7.2%. With CC(=O)O[C@]1(C(C)=O)CC[C@H]2[C@@H]3C=C(C)C4=CC(=O)CC[C@]4(C)[C@H]3CC[C@@]21C the cytotoxicity was -15.6%. For O=C(NCCN1CCN(c2ccccc2F)CC1)C1c2ccccc2C(=O)N2CCc3ccccc3C12 (configuration not stated), the cytotoxicity was -3.5%. Compound C=C(C)c1ccc(C(C)(C)NC(=O)NCc2ccco2)cc1 has a cytotoxicity of 8.8%. In the case of COCCn1cnc2c(c1=O)c1nc3ccccc3nc1n2/N=C/c1cccc(OC)c1OC, the cytotoxicity is reported as 9.4%. For COc1ccc(OC)c(C2C=C(c3ccc(C)c(C)c3)Nc3nnnn32)c1 (configuration not stated), the cytotoxicity was 6%. For CCOC(=O)C(Cc1ccccc1)C(=O)Nc1nccs1 (configuration not stated), the cytotoxicity was 15.3%. In the case of CCc1nc(OCCN(CC)CC)c2oc3ccccc3c2n1, the cytotoxicity is reported as 15.9%. COc1ccc(N(CC(=O)Nc2cc(C)ccc2OC)S(=O)(=O)c2c(C)noc2C)cc1 showed a cytotoxicity of 9.5%. CC(C)(C)Nc1ncnc2c1cnn2-c1ccccc1 gave a cytotoxicity of 17.2%. Work on CC(C)c1nnc(NC(=O)CCS(=O)(=O)c2nc(-c3cccs3)cc(C(F)(F)F)n2)s1 yielded a cytotoxicity of 43.6%. With O=C(/C=C/c1ccccc1)c1ccccc1 the cytotoxicity was 56.5% (active). CCC(c1nnnn1Cc1ccccc1)N(Cc1ccco1)Cc1cc2cc(OC)ccc2[nH]c1=O (configuration not stated) showed a cytotoxicity of 22.2%. NC(=O)CSc1nnc(CNc2ccc(F)cc2)n1CC1CCCO1 (configuration not stated) gave a cytotoxicity of -7.7%. For O=C(Cn1nnc(-c2cc(Cl)ccc2-n2cnnn2)n1)N1CCCc2ccccc21, the cytotoxicity was -0.5%. With C=C(C)COc1ccc(-c2nc(N)nc(C)c2Oc2ccccc2OC)c(O)c1 the cytotoxicity was 1.4%. In the case of O=C(O)c1cc(S(=O)(=O)N2CCCCCC2)ccc1Cl, the cytotoxicity is reported as -3.9%. CC(C)(C)C1CCc2onc(C(=O)NCc3ccc(F)cc3)c2C1 (configuration not stated) showed a cytotoxicity of -7%. CC(C)CN(CC(C)C)S(=O)(=O)N1CCC(C(=O)NCCN2CCOCC2)CC1 showed a cytotoxicity of -24.9%. Cc1ccc(-c2nn3c(C)nnc3s2)cc1NC(=O)c1ccc(Br)o1 showed a cytotoxicity of -0.3%. In the case of COc1ccc(C(=O)Nn2c(SCC(=O)NCC3CCCO3)nc3ccccc3c2=O)cc1 (configuration not stated), the cytotoxicity is reported as -11%. Compound CCOC(=O)c1csc(NC(=O)c2ccccc2)n1 has a cytotoxicity of -0.2%. With CCCCn1c(NC(=O)CC)c(C#N)c2nc3ccccc3nc21 the cytotoxicity was -5.1%. Work on COc1cc(-c2nc3cnccn3c2Nc2ccccc2)ccc1O yielded a cytotoxicity of 16.3%. CCOc1ccccc1-c1nnc(SCC(=O)Nc2ccccc2)o1 gave a cytotoxicity of -17.6%. Cc1nc2nc(Cc3ccccc3)nn2c(C)c1Cl gave a cytotoxicity of 0.4%. Compound CCN(CC(=O)Nc1ccc2c(c1)OCCO2)C(=O)C1CCCCC1 has a cytotoxicity of -7.3%. In the case of Cc1nnc(SCC(=O)N2CCN(S(=O)(=O)c3ccccc3)CC2)[nH]c1=O, the cytotoxicity is reported as 1.8%. In the case of Cc1nnc(Sc2nc(Sc3nnc(C)s3)nc(N3CCN(C)CC3)n2)s1, the cytotoxicity is reported as 102% (active). COc1cccc(C2CC(=O)Nc3cc4c(cc32)OCCO4)c1OC(C)C (configuration not stated) showed a cytotoxicity of 34.4%. For CCCCn1c(NC(=O)c2ccccc2)c(C#N)c2nc3ccccc3nc21, the cytotoxicity was 112% (active). Compound Cc1cc(=O)n2[nH]c(C)c(-c3ccccc3)c2n1 has a cytotoxicity of -7%. Compound Cc1[nH]c(=S)[nH]c(=O)c1Cc1ccccc1 has a cytotoxicity of -7.5%. In the case of CC1=C(C(=O)OCC2CCCO2)C(c2ccncc2)C2=C(CCCC2=O)N1 (configuration not stated), the cytotoxicity is reported as -3.4%. For O=C(CN(C1CCCCC1)S(=O)(=O)c1ccccc1)NCc1cccnc1, the cytotoxicity was 73.1% (active). In the case of O=C(c1c(O)c2ccccc2oc1=O)C1CCC1, the cytotoxicity is reported as 6.1%. Compound COc1ccc(OC)c(C2C(C(C)=O)=C(O)C(=O)N2CCN2CCOCC2)c1 (configuration not stated) has a cytotoxicity of 3.1%. For CC1(C)CC(=O)c2cnn(-c3nc4ccccc4[nH]3)c2C1, the cytotoxicity was -19%. Work on CCn1c(SCC(=O)Nc2nc(-c3ccc(C)cc3)cs2)nnc1-c1ccccc1O yielded a cytotoxicity of 46.4%. In the case of CCN(CC)c1ccc(NC(=O)c2cc(OC)cc(OC)c2)c(C)c1, the cytotoxicity is reported as 59.9% (active). Compound Cc1ccc(-n2nnnc2SCC(=O)Nc2c(C)n(C)n(-c3ccccc3)c2=O)cc1 has a cytotoxicity of -3.4%. For CC(=O)O[C@@]12CO[C@@H]1C[C@H](O)[C@@]1(C)C(=O)[C@H](O)C3=C(C)[C@@H](OC(=O)[C@H](O)[C@@H](NC(=O)OC(C)(C)C)c4ccccc4)C[C@](O)([C@@H](OC(=O)c4ccccc4)[C@H]21)C3(C)C, the cytotoxicity was 52.1% (active). For O=C(NCc1ccncc1)c1ccc(Br)o1, the cytotoxicity was -21.6%. In the case of COc1ccc(-c2nc(N)ncc2-c2csc(C)n2)c(O)c1, the cytotoxicity is reported as -17.5%. For c1ccc2nc(N3CCOCC3)c(N3CCOCC3)nc2c1, the cytotoxicity was -2.3%. Compound Clc1ccccc1CSc1ncccn1 has a cytotoxicity of -6%. CCCCc1ccc(-c2ccc(C)cc2O)nc1 gave a cytotoxicity of -28%. Work on COc1ccccc1N1CCN(CCC(=O)Nc2ccc3c(c2)OCO3)CC1 yielded a cytotoxicity of 7.5%. With Cc1cc2cc(CN(Cc3ccc4c(c3)OCO4)C(=O)c3ccco3)c(=O)[nH]c2cc1C the cytotoxicity was 22.5%. Compound COc1ccc(-c2c(C)oc3c(CN4CCN(C)CC4)c(O)ccc3c2=O)cc1 has a cytotoxicity of -6.1%. For Cc1sc2nc3c4ccccc4c(NCc4ccco4)nn3c(=O)c2c1C, the cytotoxicity was 66% (active). In the case of Cc1nc(Nc2ccc(F)cc2)[nH]c(=O)c1CCC(C)C, the cytotoxicity is reported as 66.2% (active). COc1cc2c(=O)n(Cc3ccccc3)c(=O)n(CC(=O)C(C)(C)C)c2cc1OC gave a cytotoxicity of -1.3%. Cc1ccc(-c2nnn(CC(=O)Nc3ccc(S(=O)(=O)N4CCC(C)CC4)cc3)n2)cc1 showed a cytotoxicity of -2.5%. Compound CCc1nnc(NC(=O)CSc2nnc(-c3ccccc3OC)n2-c2ccccc2)s1 has a cytotoxicity of -6.6%. With Cc1cccn2c(=O)c3cc(C(=O)N4CCN(c5ccccc5)CC4)n(C)c3nc12 the cytotoxicity was -5.9%. In the case of CCOc1ccc(NC(=O)Nc2ccc3nccnc3c2)cc1, the cytotoxicity is reported as 8.3%. OCCN(Cc1ccccc1)Cc1ccccc1F gave a cytotoxicity of -13.3%. With CCSc1nnc(NC(=O)CSc2nnc(Cc3cccn3C)n2-c2ccc(C)cc2)s1 the cytotoxicity was 50.6% (active). Work on CCCc1[nH]n(-c2nc3ccccc3s2)c(=O)c1C=NCCN1CCOCC1 yielded a cytotoxicity of 24.1%. With CCOC(=O)Nc1ccc2c(c1)N(C(=O)CCN1CCOCC1)c1ccccc1S2=O (configuration not stated) the cytotoxicity was 69.3% (active). Work on Cc1ccc(Nc2nc(N)nc(CN3CCN(C)CC3)n2)cc1C yielded a cytotoxicity of -27.5%. COCCN(CC(=O)NCc1ccccc1)C(=O)CCC(=O)Nc1ccccn1 showed a cytotoxicity of 4.7%. For COc1ccc(Cl)cc1NS(=O)(=O)c1ccc(S(=O)(=O)N2CCCC2)cc1, the cytotoxicity was 19.4%. With Cc1ccccc1CS(=O)(=O)Cc1ccc(C(=O)NCCCN2CCCC2=O)o1 the cytotoxicity was -10.2%. With CCCC(N)CCCCCC(=O)O (configuration not stated) the cytotoxicity was 4.3%. In the case of CC(=O)C1=C(O)C(=O)N(CCN(C)C)C1c1ccc(Cl)cc1 (configuration not stated), the cytotoxicity is reported as 1%. Work on NC(=O)c1c(NC(=O)Cc2cccs2)sc2c1CCC2 yielded a cytotoxicity of -2.4%. For COc1cccc(-c2nnc(NC(=O)c3ccc(S(=O)(=O)N(CC(C)C)CC(C)C)cc3)o2)c1, the cytotoxicity was 55.5% (active). CCn1c(SCC(=O)Nc2cc(C)ccc2C)nc2c(c1=O)SC(C)C2 (configuration not stated) showed a cytotoxicity of 8.9%. In the case of CC1CCCC(C)N1C(=O)Cn1c(SCC(=O)Nc2ccc3c(c2)OCO3)nc2ccccc21 (configuration not stated), the cytotoxicity is reported as 8.4%. Cc1nc(N)sc1-c1csc(Nc2ccccn2)n1 showed a cytotoxicity of -9.8%. Work on CCCCOc1ccc(C(=O)NC)cc1 yielded a cytotoxicity of -11.7%. Work on CCOC(=O)Cn1c(=O)n(Cc2ccco2)c(=O)c2ccc(C(=O)NCCc3ccccc3)cc21 yielded a cytotoxicity of 7.3%. Compound Cc1nc2sc(C(c3cccc(F)c3)N3CCC(O)CC3)c(O)n2n1 (configuration not stated) has a cytotoxicity of -0.3%. In the case of CCCCn1c(-c2nonc2NC(=O)c2ccccc2Cl)nc2ccccc21, the cytotoxicity is reported as 53.9% (active). In the case of COc1ccc(-c2nnn(CC(=O)N(C3CCCCC3)C(C)C(=O)NC3CCCC3)n2)cc1OC (configuration not stated), the cytotoxicity is reported as -4.4%. With CC[C@H]1OC(=O)C[C@@H](O)[C@H](C)[C@@H](O[C@@H]2O[C@H](C)C[C@H](N(C)C)[C@H]2O)[C@@H](CC=O)C[C@@H](C)C(=O)C=C[C@]2(C)O[C@H]2[C@@H]1C the cytotoxicity was 76.8% (active). CCn1c2c(c3cc(C(=O)O)ccc31)CCCC2=O gave a cytotoxicity of -19.1%. In the case of Cc1cc(C)cc(NC(=O)c2nnn(Cc3cc(C)ccc3C)c2N)c1, the cytotoxicity is reported as 54.9% (active).
